Activity calls are given as the source filed them. Rule for the calls: active = hit-call score of the fitted dose curve at least 0.9, where 1 is the maximum; inactive = score below 0.9.

Read-out in one test: ABC Transporter (ABCB1), ABCB1 (gene 5243)
In words: LTEA_HepaRG_ABCB1: Life Technologies and Expression Analysis (LTEA) Assay for ABC Transporter (ABCB1) using HepaRG (AID 2283460). The following applies: mRNA level, 48 h; actives raise or lower the signal. A digest of the protocol: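 HepaRG cells exposed in duplicate for 48 h in serum-free induction medium to eight half-log concentrations up to 100 uM in 0.5% DMSO. ABCB1 mRNA quantified by qRT-PCR, normalised to ACTB, GAPDH and POLR2A; fitted bidirectionally versus DMSO.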
Take `COc1ccc2c(c1)c(CC(=O)O)c(C)n2C(=O)c1ccc(Cl)cc1`: the result was inactive.

In general, AC50 refers to the midpoint of the concentration-response curve, whichever way the signal moves. `COCCOCCOC`: the AC50 is 2.83 µM (active).

`COC(=O)c1ccc(O)cc1`: the outcome was inactive.

As for `Cc1cc(=O)[nH]c(=S)[nH]1`, the result was inactive.

Regarding `CC1=C(/C=C/C(C)=C/C=C/C(C)=C/CO)C(C)(C)CCC1`, the concentration at half-maximal activity (AC50) is 52.2 µM (active).

As for `COc1ccc(C)cc1N`, the outcome was inactive.

In the case of `OC[C@@H](O)[C@@H](O)[C@H](O)[C@H](O)CO`, the call was inactive.

On to `NS(=O)(=O)c1cc2c(cc1Cl)NCNS2(=O)=O`, for which the compound was classed as inactive.

Turning to `NCCO`, the result was inactive.

As to `c1cc(-c2ccncc2)ccn1`, the compound was classed as inactive.

As to `Cc1cccc([N+](=O)[O-])c1C`, the outcome was inactive.

Consider `Cc1oc(-c2ccccc2)nc1CCOc1cccc2c1ccn2CCC(=O)O`, for which the AC50 was 81.3 µM (active).

`CCOC(=O)CCC(=O)OCC`: the compound was classed as inactive.

For `CN[C@H]1CC[C@@H](c2ccc(Cl)c(Cl)c2)c2ccc(S(N)(=O)=O)cc21`, the AC50 is 89.3 µM (active).

In the case of `NC(=O)Cn1c(=O)cc(CCN2CCN(c3nccc4sccc34)CC2)c2ccc(F)cc21`, the AC50 is 36.6 µM (active).

`CCCCCC(=O)O`: the compound was called inactive.

`C=CCc1ccc(O)c(OC)c1`: the compound was called inactive.

With `CC(CO)OC(C)CO` (configuration not stated) (tested in a mixture with another compound), the call was inactive.

Read-out in the next test: growth arrest and DNA damage 45 (GADD45B), GADD45B (gene 4616)
The experiment in a line: LTEA_HepaRG_GADD45B: Life Technologies and Expression Analysis (LTEA) Assay for growth arrest and DNA damage 45 (GADD45B) using HepaRG (AID 2283461). The following applies: mRNA level, 48 h; actives raise or lower the signal. A digest of the protocol: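 Differentiated human HepaRG cells in serum-free induction medium exposed 48 h in duplicate to eight concentrations, top 100 uM, half-log steps, 0.5% DMSO. GADD45B mRNA by TaqMan qRT-PCR, normalized to ACTB, GAPDH, POLR2A; bidirectional fit versus DMSO.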
As for `COc1ccc2c(c1)c(CC(=O)O)c(C)n2C(=O)c1ccc(Cl)cc1`, the outcome was inactive.

In the case of `CNCc1cc(F)ccc1Oc1ccc(Cl)c(Cl)c1`, the AC50 is 91.3 µM (active).

On to `C[Si]1(C)O[Si](C)(C)O[Si](C)(C)O[Si](C)(C)O1`, for which the result was inactive.

With `COCCOCCOC`, the call was inactive.

`COC(=O)c1ccc(O)cc1`: the result was inactive.

Consider `O=C(O)CCCCC(=O)O`, for which the call was inactive.

`Cc1cc(=O)[nH]c(=S)[nH]1`: the compound was classed as inactive.

As for `Cc1nc(-c2ccc3c(c2)CCN(CCC2CCC(NC(=O)/C=C/c4ccc(F)cc4)CC2)CC3)no1` (configuration not stated), the compound was classed as inactive.

For the compound `CC1=C(/C=C/C(C)=C/C=C/C(C)=C/CO)C(C)(C)CCC1`, the compound was called inactive.

In the case of `CC(=O)OC/C=C(\C)CCC=C(C)C`, the compound was called inactive.

For the compound `COc1ccc(C)cc1N`, the compound was classed as inactive.

In the case of `OC[C@@H](O)[C@@H](O)[C@H](O)[C@H](O)CO`, the compound was classed as inactive.

As for `NS(=O)(=O)c1cc2c(cc1Cl)NCNS2(=O)=O`, the compound was classed as inactive.

As to `NCCO`, the outcome was inactive.

`COc1ccc(S(=O)(=O)N2C(=O)[C@@](c3ccccc3OC)(N3C[C@H](O)C[C@H]3C(=O)N(C)C)c3cc(Cl)ccc32)c(OC)c1`: the compound was classed as inactive.

With `c1cc(-c2ccncc2)ccn1`, the compound was classed as inactive.

`Cc1nc(C)nc(N2C[C@@H](C)N(c3ccnc([C@@H](C)O)n3)[C@@H](C)C2)n1`: the compound was classed as inactive.

On to `Cc1cccc([N+](=O)[O-])c1C`, for which the call was inactive.

Turning to `Cc1oc(-c2ccccc2)nc1CCOc1cccc2c1ccn2CCC(=O)O`, the AC50 was 75.8 µM (active).

Take `CCOC(=O)CCC(=O)OCC`: the compound was called inactive.

As to `CN[C@H]1CC[C@@H](c2ccc(Cl)c(Cl)c2)c2ccc(S(N)(=O)=O)cc21`, the AC50 is 80.4 µM (active).

Consider `NC(=O)Cn1c(=O)cc(CCN2CCN(c3nccc4sccc34)CC2)c2ccc(F)cc21`, for which the compound was called inactive.

Consider `CCCCCC(=O)O`, for which the result was inactive.

For the compound `Cc1ccc(C)c(O)c1C`, the compound was called inactive.

On to `CC=Cc1ccc(O)c(OC)c1`, for which the result was inactive.

As to `CCCCN(CCCC)CCCC`, the compound was classed as inactive.

With `C=CCc1ccc(O)c(OC)c1`, the outcome was inactive.

`CCCCCCCCCCCCCO`: the call was inactive.

As to `CC(CO)OC(C)CO` (configuration not stated) (tested in a mixture with another compound), the compound was called inactive.

The values above are taken from PubChem BioAssay (EPA / NIEHS).
